From PubChem BioAssay
The source made the active and inactive calls.

How the values were obtained:
[1] = tested on: Plasmodium falciparum Sir2 (PF13_0152, Sir2A); assay: Plasmodium falciparum Sir2A binding compounds – biochemical, small-molecule microarray, 635 nm fluorescence, primary screen (AID 1098); conditions: fluorescence 635 nm, higher = more signal;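 note: score merges spot fluorescence intensity with its signal-to-noise ratio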
[2] = probe aDKK1 binding to arrayed compounds – biochemical, biotinylated probe, 635/667 nm fluorescence, primary screen (AID 1099); conditions: small-molecule microarray, higher = more signal;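 note: score merges 667nm spot fluorescence with signal to noise across triplicate slides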
[3] = probe aCHRDL2 binding to arrayed compounds – biochemical, biotinylated probe, 635/667 nm fluorescence, primary screen (AID 1100); conditions: small-molecule microarray, higher = more signal
[4] = change in splice reporter luminescence, either direction, cell-based, HEK293, spliceosome inhibition project, primary screen (AID 1101); conditions: HEK293 splicing luciferase reporter, 24 h, higher = more signal, called active from +8 up or from −8 down;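 note: HEK293 cells carrying a splicing-competent luciferase reporter gene; test concentration not given here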
[5] = target: Fibroblast growth factor 10 (Homo sapiens) (UniProt O15520); assay: compounds binding fibroblast growth factor 10 – biochemical, small-molecule microarray, 635 nm fluorescence, primary screen (AID 1102); conditions: FGF10 binding, fluorescence 635 nm, higher = more signal
[6] = tested on: glycogen synthase kinase-3 (GSK3A per assay name; protocol says GSK3B); assay: compounds binding glycogen synthase kinase-3 – biochemical, small-molecule microarray, 635 nm fluorescence, GSK3A, primary screen (AID 1103); conditions: fluorescence 635 nm, higher = more signal; note: the record names both GSK3A and GSK3B
[7] = target: Epidermal growth factor receptor (Homo sapiens) (UniProt P00533); assay: compounds binding epidermal growth factor receptor – biochemical, small-molecule microarray, 635 nm fluorescence, primary screen (AID 1104); conditions: EGFR binding, higher = more signal;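 note: score merges 667 nm emission intensity with spot signal to noise over triplicate slides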
[8] = target: Follistatin-related protein 3 (Homo sapiens) (UniProt O95633); assay: compounds binding follistatin-related protein 3 – biochemical, small-molecule microarray, 635 nm fluorescence, primary screen (AID 1105); conditions: FSTL3 binding, higher = more signal;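 note: score merges emission near 667 nm and signal to noise per printed spot across three slides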
[9] = target: Dickkopf-related protein 1 (Homo sapiens) (UniProt O94907); assay: small molecules binding DKK1 protein – biochemical, small-molecule microarray, 635 nm fluorescence scan, primary screen (AID 1106); conditions: higher = more signal;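 note: score merges emission near 667 nm with signal to noise over three replicate slides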
[10] = tested on: Inhibin beta A chain (activin A); assay: small molecules binding activin A – biochemical, small-molecule microarray, 635 nm fluorescence scan, primary screen (AID 1107); conditions: INHBA, higher = more signal;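 note: mouse activin A protein probed at 4.33 µg/mL on printed slides; score merges bound-protein fluorescence near 667 nm with spot signal-to-noise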
[11] = tested on: Human papillomavirus type 1a protein E7 (residues 44-93); assay: small molecules binding HPV E7 44-93 – biochemical, small-molecule microarray, residues 44-93, 635 nm fluorescence, primary screen (AID 1108); conditions: fluorescence 635 nm, higher = more signal;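 note: E7 fragment applied at 1 µg/mL in TBST for 1 h at 4 C; score combines spot fluorescence with its signal to noise ratio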
[12] = hepatitis C replication reporter changes, two-sided – Huh7 cells, luciferase reporter, HCV replication inhibitor project, primary screen (AID 1109); conditions: Huh7 HCV replicon luciferase reporter, 48 h; higher = more signal;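 note: huh7 hepatoma cells harbouring a luciferase neomycin HCV replicon reporter; luciferase luminescence as measure of HCV replicon replication; test concentration not given here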
[13] = target: Left-right determination factor 2 (Homo sapiens) (UniProt O00292); assay: small molecules binding LEFTY2 protein – biochemical, small-molecule microarray, 635 nm fluorescence scan, primary screen (AID 1110); conditions: higher = more signal
[14] = target: Calmodulin-1 (Homo sapiens) (UniProt P0DP23); assay: small molecules binding calmodulin-1 with EGTA – biochemical, small-molecule microarray, Cy5-labelled CALM1, profiling panel (AID 1111); conditions: Cy5-CALM1 binding fluorescence, higher = more signal;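 note: labelled calmodulin applied in Tris saline Tween buffer holding calcium plus EGTA and DTT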
[15] = target: Calmodulin-1 (Homo sapiens) (UniProt P0DP23); assay: small molecules binding Ca-loaded calmodulin-1 – biochemical, small-molecule microarray, Cy5-labelled CALM1, plus calcium, artefact control for SMM control-protein annotation, profiling panel (AID 1112); conditions: Cy5-CALM1 binding fluorescence, higher = more signal;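 note: score merges spot fluorescence with signal to noise from triplicate slides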
[16] = probe aWnt5a binding to arrayed compounds – biochemical, biotinylated probe, 635/667 nm fluorescence, primary screen (AID 1113); conditions: small-molecule microarray, higher = more signal;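 note: score merges 667 nm fluorescence intensity with signal-to-noise per printed feature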
[17] = probe aShh binding to arrayed compounds – biochemical, biotinylated probe, 635/667 nm fluorescence, primary screen (AID 1114); conditions: small-molecule microarray, higher = more signal;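 note: probe is biotin-labelled aShh protein from a stem cell growth factor screen; measures binding of labelled protein to compounds printed on the slide; score merges feature fluorescence at 667 nm with signal-to-noise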
[18] = probe aNog binding to arrayed compounds – biochemical, biotinylated probe, 635/667 nm fluorescence, primary screen (AID 1115); conditions: small-molecule microarray, higher = more signal;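 note: probe is biotinylated aNog protein used at 0.15 µg/mL for 1 h at 4 C; z-score combines 667 nm fluorescence of each spot with its signal to noise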
[19] = target: Torsin-1A-interacting protein 1 (Homo sapiens) (UniProt Q5JTV8); assay: compound microarray binding of lysate hLAP1 – cell lysate, small-molecule microarray, COS7 lysate, 635/667 nm fluorescence, primary screen (AID 1116); conditions: 635 nm fluorescence, higher = more signal
[20] = target: Alpha-bungarotoxin (Bungarus multicinctus) (UniProt P60615); assay: compounds binding labelled alpha-BTX control protein – biochemical, small-molecule microarray, Alexa647 label, 635/667 nm fluorescence, artefact control for SMM control protein annotation, profiling panel (AID 1117); conditions: alpha-BTX-A647 binding fluorescence, higher = more signal
Alpha-bungarotoxin (Bungarus multicinctus), sequence (P60615 whole entry, looked up): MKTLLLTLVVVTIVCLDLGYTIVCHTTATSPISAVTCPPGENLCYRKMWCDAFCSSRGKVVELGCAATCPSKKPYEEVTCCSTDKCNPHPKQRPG

Fibroblast growth factor 10 (Homo sapiens), sequence (O15520 whole entry, looked up): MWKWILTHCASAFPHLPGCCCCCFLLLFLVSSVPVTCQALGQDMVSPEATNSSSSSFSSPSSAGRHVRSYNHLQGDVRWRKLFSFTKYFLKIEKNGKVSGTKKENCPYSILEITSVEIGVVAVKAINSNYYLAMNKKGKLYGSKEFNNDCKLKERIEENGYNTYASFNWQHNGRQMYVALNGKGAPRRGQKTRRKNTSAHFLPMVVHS
Torsin-1A-interacting protein 1 (Homo sapiens), sequence (Q5JTV8 whole entry, looked up): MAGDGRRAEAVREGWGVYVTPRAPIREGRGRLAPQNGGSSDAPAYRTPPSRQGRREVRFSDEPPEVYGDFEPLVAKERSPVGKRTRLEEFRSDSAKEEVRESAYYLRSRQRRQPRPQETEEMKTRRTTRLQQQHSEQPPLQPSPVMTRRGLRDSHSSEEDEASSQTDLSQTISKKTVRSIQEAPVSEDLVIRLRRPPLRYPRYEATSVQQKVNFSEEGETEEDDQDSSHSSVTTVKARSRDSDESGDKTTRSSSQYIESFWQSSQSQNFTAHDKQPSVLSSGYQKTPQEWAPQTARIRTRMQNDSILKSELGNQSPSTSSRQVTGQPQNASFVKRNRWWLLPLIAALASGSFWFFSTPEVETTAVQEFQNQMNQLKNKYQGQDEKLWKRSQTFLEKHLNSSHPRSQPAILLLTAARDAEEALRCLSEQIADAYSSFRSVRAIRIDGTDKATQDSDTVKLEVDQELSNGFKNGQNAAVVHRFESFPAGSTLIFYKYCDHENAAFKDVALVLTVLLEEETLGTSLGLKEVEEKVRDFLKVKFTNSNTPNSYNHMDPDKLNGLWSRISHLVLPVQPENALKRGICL
Dickkopf-related protein 1 (Homo sapiens), sequence (O94907 whole entry, looked up): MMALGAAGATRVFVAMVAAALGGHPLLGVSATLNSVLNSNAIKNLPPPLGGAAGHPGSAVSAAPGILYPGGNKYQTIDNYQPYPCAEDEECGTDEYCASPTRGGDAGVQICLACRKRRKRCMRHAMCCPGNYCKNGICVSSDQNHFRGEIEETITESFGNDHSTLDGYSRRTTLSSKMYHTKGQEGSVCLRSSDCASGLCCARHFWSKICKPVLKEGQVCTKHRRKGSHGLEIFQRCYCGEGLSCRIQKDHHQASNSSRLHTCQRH
Epidermal growth factor receptor (Homo sapiens), sequence (P00533 whole entry, looked up): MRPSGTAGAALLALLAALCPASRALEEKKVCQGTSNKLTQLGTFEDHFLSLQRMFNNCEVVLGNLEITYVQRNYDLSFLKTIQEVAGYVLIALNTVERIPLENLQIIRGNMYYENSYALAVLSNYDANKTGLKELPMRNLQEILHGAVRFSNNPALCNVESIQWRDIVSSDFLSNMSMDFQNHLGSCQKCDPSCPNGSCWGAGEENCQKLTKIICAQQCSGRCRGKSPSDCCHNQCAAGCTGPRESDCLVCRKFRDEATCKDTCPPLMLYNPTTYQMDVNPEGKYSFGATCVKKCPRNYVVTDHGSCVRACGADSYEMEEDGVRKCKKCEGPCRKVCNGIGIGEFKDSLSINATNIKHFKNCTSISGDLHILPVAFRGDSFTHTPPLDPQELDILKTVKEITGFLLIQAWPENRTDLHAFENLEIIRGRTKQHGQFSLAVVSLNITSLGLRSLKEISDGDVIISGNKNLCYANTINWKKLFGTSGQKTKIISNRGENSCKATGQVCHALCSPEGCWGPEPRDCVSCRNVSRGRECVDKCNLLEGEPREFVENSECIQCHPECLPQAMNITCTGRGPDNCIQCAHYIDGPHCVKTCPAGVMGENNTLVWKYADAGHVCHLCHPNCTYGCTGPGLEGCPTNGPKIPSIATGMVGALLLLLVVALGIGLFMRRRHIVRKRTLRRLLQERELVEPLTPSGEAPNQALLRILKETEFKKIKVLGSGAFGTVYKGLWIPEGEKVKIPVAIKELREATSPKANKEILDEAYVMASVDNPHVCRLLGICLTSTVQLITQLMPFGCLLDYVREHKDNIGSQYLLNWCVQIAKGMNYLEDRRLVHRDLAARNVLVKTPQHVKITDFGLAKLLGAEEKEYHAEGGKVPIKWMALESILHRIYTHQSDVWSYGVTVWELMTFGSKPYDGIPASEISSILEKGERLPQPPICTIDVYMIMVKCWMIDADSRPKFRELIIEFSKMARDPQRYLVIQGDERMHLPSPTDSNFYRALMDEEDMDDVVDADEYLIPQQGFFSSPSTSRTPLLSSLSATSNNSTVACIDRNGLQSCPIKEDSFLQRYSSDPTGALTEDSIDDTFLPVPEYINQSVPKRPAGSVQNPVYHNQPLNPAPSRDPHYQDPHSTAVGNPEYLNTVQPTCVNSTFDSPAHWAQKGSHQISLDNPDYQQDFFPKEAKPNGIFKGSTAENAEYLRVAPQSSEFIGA
Left-right determination factor 2 (Homo sapiens), sequence (O00292 whole entry, looked up): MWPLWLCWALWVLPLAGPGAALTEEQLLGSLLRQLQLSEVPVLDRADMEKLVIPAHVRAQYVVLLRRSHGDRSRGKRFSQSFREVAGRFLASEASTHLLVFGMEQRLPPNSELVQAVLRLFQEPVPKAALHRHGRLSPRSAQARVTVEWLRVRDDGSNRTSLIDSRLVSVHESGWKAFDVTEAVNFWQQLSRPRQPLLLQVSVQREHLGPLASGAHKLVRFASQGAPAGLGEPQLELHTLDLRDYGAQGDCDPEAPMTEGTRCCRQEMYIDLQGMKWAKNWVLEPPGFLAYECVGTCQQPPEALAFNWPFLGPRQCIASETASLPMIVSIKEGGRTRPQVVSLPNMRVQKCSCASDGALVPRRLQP
Follistatin-related protein 3 (Homo sapiens), sequence (O95633 whole entry, looked up): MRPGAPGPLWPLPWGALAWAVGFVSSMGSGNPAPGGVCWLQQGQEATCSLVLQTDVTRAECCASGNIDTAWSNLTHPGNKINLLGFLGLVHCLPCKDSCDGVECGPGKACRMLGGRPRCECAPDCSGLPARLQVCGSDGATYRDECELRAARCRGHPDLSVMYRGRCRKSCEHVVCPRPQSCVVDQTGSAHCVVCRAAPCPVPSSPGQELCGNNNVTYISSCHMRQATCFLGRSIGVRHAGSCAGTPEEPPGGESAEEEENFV

SMILES | composite z-score [1] | composite z-score [2] | composite z-score [3] | z-score [4] | composite z-score [5] | composite z-score [6] | composite z-score [7] | composite z-score [8] | composite z-score [9] | composite z-score [10] | composite z-score [11] | z-score [12] | composite z-score [13] | composite z-score [14] | composite z-score [15] | composite z-score [16] | composite z-score [17] | composite z-score [18] | composite z-score [19] | composite z-score [20]
CC(=O)OC[C@H]1O[C@H](CC=NO[C@H](C)c2cn([C@H](CO)Cc3ccccc3)nn2)C=C[C@@H]1OC(C)=O | 0.95 | -0.154 | -0.357 | 0.67 (inactive) | 0.945 | 0.926 | 0.569 | 0.995 | 1.43 | -0.143 | 1.16 | -0.355 | 0.852 | 0.081 | -0.367 | -0.0231 | -0.0553 | 0.223 | 0.213 | 1.27
CCOC(=O)C1=NO[C@@]2(C=C(Br)C3(OCCCO3)[C@H]3O[C@H]32)C1 | 0.984 | -0.042 | 0.521 | 0.0671 (inactive) | 1.07 | 0.827 | 1.13 | 0.842 | 1.66 | 1.59 | 0.339 | -0.154 | 1.13 | -2.14 | -2.64 | -0.138 | 0.0952 | -0.452 | -0.143 | 2.04
COC(=O)CC=C[C@@H](C)[C@@H]1C=C[C@H](O)[C@@H](CO)O1 | 0.146 | -0.0367 | -0.48 | -0.593 (inactive) | 0.666 | 0.753 | 0.369 | 0.559 | 1.15 | 0.165 | 0.0429 | -0.0733 | 0.43 | 0.367 | -0.818 | -0.154 | 0.647 | -0.546 | 0.297 | -0.139
CO[C@@H]1COC(=O)CC=C[C@@H](C)[C@H](OC)COC(=O)[C@@H](C)COC(=O)CC=C[C@H]1C | 0.474 | -0.803 | -1.29 | 0.166 (inactive) | -0.55 | 0.0478 | 0.354 | 0.734 | 1.37 | 1.85 | -0.82 | 0.0811 | 0.889 | -0.618 | -1.59 | -0.237 | -0.0553 | -0.284 | 0.263 | -0.864
COc1ccc(C#C[C@@H]2C=C[C@H](OC(C)=O)[C@@H](COC(C)=O)O2)cc1 | 0.647 | -0.174 | -0.289 | -0.613 (inactive) | 0.465 | 0.185 | 0.586 | 0.842 | 0.476 | 1.18 | 0.318 | -2.21 | 0.591 | -0.268 | -0.534 | -0.2 | -0.0471 | -0.208 | 0.257 | 0.193
CCOC(=O)[C@H](Cc1ccccc1)NC(=O)CCC1CC(OC(=O)NCc2ccc3c(c2)OCO3)CC2(CCCC(COC(=O)NCCc3ccccc3OC)O2)O1 (stereo not given in full) | 0.604 | -0.0864 | -0.465 | 0.222 (inactive) | 0.977 | 1.23 | 0.539 | 1.35 | 0.759 | 0.0493 | 1.39 | -1.11 | 0.816 | 0.627 | 0.157 | -0.0944 | -0.0471 | -0.0125 | 0.775 | 1.11
COC(=O)C1=C(C)N(Cc2ccccc2)[C@]23O[C@](C(=O)OC)(C(=O)N2[C@@H]1c1ccccc1)C(C(=O)OC)=C3C(=O)OC | 1.16 | -0.389 | -0.562 | -2.35 (inactive) | 1.24 | 1.06 | 0.7 | 0.84 | 0.757 | 0.226 | 1.3 | -2.76 | 0.88 | -0.328 | -1.19 | -0.0346 | -0.138 | 0.229 | 0.569 | -0.129
C=COC[C@@H]1CN2[C@@H](CC[C@@H](C)[C@@H]2c2ccc(Br)cc2)C(=O)O1 | 0.0845 | -0.319 | -0.0905 | -0.589 (inactive) | -0.472 | -0.413 | -0.46 | -0.46 | -0.0521 | 1.47 | -0.0205 | -0.0522 | -0.0429 | -0.941 | -1.26 | -0.124 | 0.0284 | -0.0079 | -0.111 | 0.259
Cc1cc2c(nc1C)CCCN2CC(O)CN1CCCc2nc(C)c(C)cc21 | 0.264 | 0.125 | 0.258 | -0.153 (inactive) | 0.92 | 0.388 | 0.36 | 0.552 | 0.536 | 1.17 | 0.142 | -0.107 | 0.368 | 0.239 | -0.322 | 0.308 | 0.699 | 0.568 | 3.26 | 1.42
CC[C@@H](c1ccccc1)n1c(=O)n2n(c1=O)[C@H]1[C@H](O)[C@@H]3O[C@@H]3C(=O)[C@H]1CC2 | 1.23 | -0.245 | -0.717 | 0.797 (inactive) | 0.427 | 0.417 | 0.489 | 0.32 | 0.466 | 0.384 | 0.225 | -4.01 | 0.497 | -0.202 | -0.246 | -0.101 | -0.0474 | -0.209 | -0.113 | 0.414
COC(=O)CC=C[C@@H](C)[C@@H](C=NO[C@H](C)c1cn([C@H](CO)Cc2ccccc2)nn1)NS(=O)(=O)c1ccc(C)cc1 | 0.182 | 0.0644 | -0.0281 | 0.0956 (inactive) | 0.532 | 0.0796 | 0.264 | 0.226 | 0.0568 | -0.119 | 0.37 | -1.35 | 0.483 | 0.333 | -0.215 | -0.152 | 0.178 | -0.0196 | 1.42 | 1.56
CCOC(=O)[C@H](Cc1ccccc1)NC(=O)CCC1CC(OC(=O)NCc2cccc3ccccc23)CC2(CCCC(COC(=O)NCc3cccc(C(F)(F)F)c3)O2)O1 (stereo not given in full) | 0.532 | -0.181 | -0.172 | -0.247 (inactive) | 0.152 | -0.189 | -0.185 | -0.278 | 0.025 | -0.151 | 0.72 | -0.771 | -0.131 | 0.716 | 0.143 | -0.0816 | -0.345 | -0.213 | 0.465 | 0.362
C[C@@H]1NC(=O)[C@@H](C)COC(=O)[C@H](C)NC(=O)[C@@H](C)COC1=O | 0.429 | -0.23 | -0.0595 | -1.35 (inactive) | 0.765 | 0.642 | 0.401 | 1.15 | 0.769 | -0.772 | 1.08 | 0.0151 | 0.737 | -0.152 | -0.521 | -0.12 | -0.243 | 0.0209 | -0.143 | 0.144
Cn1c(=O)n2n(c1=O)[C@H]1[C@H](O)[C@@H]3O[C@@H]3C(=O)[C@H]1CC2 | 0.269 | -0.0838 | -0.512 | -0.515 (inactive) | 0.946 | 0.778 | 0.531 | 0.534 | 0.408 | 0.0134 | 0.625 | 0.101 | 0.486 | -0.144 | -0.502 | -0.104 | -0.0146 | -0.234 | 0.663 | -0.541
CCOC(=O)[C@H](CC(C)C)NC(=O)CCC1CC(OC(=O)NCc2cccc3ccccc23)CC2(CCCC(COC(=O)NCCc3ccc(Cl)cc3)O2)O1 (stereo not given in full) | 0.409 | -0.0738 | -0.406 | -1.18 (inactive) | 0.365 | 0.355 | 0.681 | 0.726 | 0.323 | -0.293 | 0.529 | -0.707 | 0.486 | 0.0203 | -0.117 | -0.191 | -0.473 | -0.114 | 0.161 | 0.557
